In PubChem BioAssay AID602143 (Vanderbilt Specialized Chemistry Center, 2011) one finds remaining activity data, which are given here for 36 compounds.

Several values for one entry are separate records, joined by “and”; a condition that tells them apart may be missing. Equal entries are not always repeated. Some compounds were tested as several samples or in several runs, with calls that do not always agree. Activity calls are given as the source filed them. Rule as the data show it: active = remaining activity below about 50%; inactive = the rest.

The target in the test is Phospholipase D2 (Homo sapiens) (UniProt O14939). In words: cellular phospholipase D2 activity inhibition – cell-based, HEK293, single concentration (AID 602143).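 Also: tested at 200 nM.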 To be noted: HEK293 cellular PLD2 activity, percent of control; stronger effect = lower value.
Phospholipase D2 (Homo sapiens), sequence (O14939 whole entry, looked up): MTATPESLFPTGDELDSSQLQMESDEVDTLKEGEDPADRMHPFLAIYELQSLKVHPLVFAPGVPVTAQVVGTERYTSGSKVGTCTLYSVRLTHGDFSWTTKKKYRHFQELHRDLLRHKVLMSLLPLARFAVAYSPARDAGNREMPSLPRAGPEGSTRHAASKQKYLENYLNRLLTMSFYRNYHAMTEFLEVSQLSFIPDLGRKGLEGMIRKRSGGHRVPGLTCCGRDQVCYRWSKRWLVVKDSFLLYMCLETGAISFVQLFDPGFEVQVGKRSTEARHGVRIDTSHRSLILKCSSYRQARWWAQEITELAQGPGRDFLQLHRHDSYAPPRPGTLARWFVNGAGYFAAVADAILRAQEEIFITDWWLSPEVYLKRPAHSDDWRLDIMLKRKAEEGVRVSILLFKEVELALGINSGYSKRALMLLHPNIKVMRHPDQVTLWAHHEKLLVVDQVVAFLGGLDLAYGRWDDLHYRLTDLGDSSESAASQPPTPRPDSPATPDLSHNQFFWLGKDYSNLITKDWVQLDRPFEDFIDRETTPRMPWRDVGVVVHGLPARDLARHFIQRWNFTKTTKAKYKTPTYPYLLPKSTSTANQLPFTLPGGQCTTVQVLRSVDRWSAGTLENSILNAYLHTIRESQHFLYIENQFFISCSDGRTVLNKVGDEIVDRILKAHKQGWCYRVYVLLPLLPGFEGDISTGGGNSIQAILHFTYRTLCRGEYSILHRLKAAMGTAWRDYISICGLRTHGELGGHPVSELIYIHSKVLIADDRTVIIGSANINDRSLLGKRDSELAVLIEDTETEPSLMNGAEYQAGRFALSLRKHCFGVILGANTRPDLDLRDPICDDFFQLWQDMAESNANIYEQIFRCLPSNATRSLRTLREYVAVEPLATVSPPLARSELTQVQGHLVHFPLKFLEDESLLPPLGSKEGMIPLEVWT
Phospholipase D2 (Homo sapiens), sequence (O14939 whole entry, looked up): as above
The term remaining activity denotes the signal under treatment as a percentage of the control signal. Consider `O=C(NCCN1CCC2(CC1)C(=O)NCN2c1ccccc1)c1cc2ccccc2s1`, for which the remaining activity is 10.3% (active). As for `O=C(NCCN1CCC2(CC1)C(=O)NCN2c1cccc(F)c1)c1ccc(Cl)cc1Cl`, the remaining activity was 92.4% (inactive). As to `O=C(NCCN1CCC2(CC1)C(=O)NCN2c1ccccc1)c1ccnnc1`, the remaining activity is 101% (inactive). Take `O=C(CCN1CCC2(CC1)C(=O)NCN2c1ccccc1)Nc1ccc(F)c(F)c1`: the remaining activity was 147% (inactive). Turning to `Nc1cccc(Cl)c1C(=O)NCCN1CCC2(CC1)C(=O)NCN2c1ccccc1`, the remaining activity is 100% (inactive). On to `C[C@H](N)CN1CCC2(CC1)C(=O)NCN2c1ccccc1` (tested in a mixture with another compound), for which the remaining activity was 74.1% (inactive). With `C[C@@H](CN1CCC2(CC1)C(=O)NCN2c1ccccc1)NC(=O)c1ccc(F)c(F)c1` the figure was 54.7% (inactive). With `O=C(NCCN1CCC2(CC1)C(=O)NCN2c1ccc(Cl)cc1)c1cc2cc(F)ccc2[nH]1` the figure was 57% (inactive). With `O=C(NCCN1CCC2(CC1)C(=O)NCN2c1ccccc1)c1ccc2c(c1)C(=O)OC2=O`, the remaining activity was 93.5% (inactive). For `O=C(NCCN1CCC2(CC1)C(=O)NCN2c1cccc(F)c1)C(c1ccccc1)c1ccccc1` the value was 92.3% (inactive); for `C[C@@H](CN1CCC2(CC1)C(=O)NCN2c1ccc(F)c(F)c1)NC(=O)c1ccc(Cl)cc1`, 14.9% (active); for `CC1(C)C(C(=O)NCCN2CCC3(CC2)C(=O)NCN3c2ccccc2)C1(C)C`, 122% (inactive). `O=C(NCCN1CCC2(CC1)C(=O)NCN2c1ccccc1)c1cc2cccnc2s1`: the remaining activity is 79.2% (inactive).

Consider `O=C(NCCN1CCC2(CC1)C(=O)NCN2c1cccc(Cl)c1)c1cc2cc(F)ccc2[nH]1`, for which the remaining activity was 40.2% (active). On to `O=C(NCCN1CCC2(CC1)C(=O)NCN2c1ccc(Br)cc1)c1cnc2ccccc2c1`, for which the remaining activity is 48.6% (active). For `C[C@@H](CN1CCC2(CC1)C(=O)NCN2c1ccc(F)c(F)c1)NC(=O)c1cc2ccccc2[nH]1`, the remaining activity was 0% (active). For the compound `O=C(COCc1ccccc1)NCCN1CCC2(CC1)C(=O)NCN2c1cccc(F)c1`, the remaining activity is 86.7% (inactive). With `C[C@@H](CN1CCC2(CC1)C(=O)N(Cc1ccccc1)c1ccccc12)NC(=O)c1ccc2ccccc2c1`, the remaining activity is 71.6% (inactive). For `O=C(NCCN1CCC2(CC1)C(=O)NCN2c1cccc(F)c1)c1cccc(F)c1` the value was 63.4% (inactive); for `O=C(Cc1ccccc1Br)NCCN1CCC2(CC1)C(=O)NCN2c1cccc(F)c1`, 117% (inactive).

Regarding `O=C(NCCN1CCC2(CC1)C(=O)NCN2c1cccc(F)c1)c1ccc(F)nc1`, the remaining activity was 85.7% (inactive). As for `CCOC(=O)CCN1CCC2(CC1)C(=O)NCN2c1ccccc1`, the remaining activity is 91.6% (inactive).

Regarding `Cc1ccc(C(=O)NCCN2CCC3(CC2)C(=O)NCN3c2ccccc2)c(O)c1`, the remaining activity is 85% (inactive). In the case of `O=C(c1c(F)cccc1F)N(CCN1CCC2(CC1)C(=O)NCN2c1cccc(F)c1)C(=O)c1c(F)cccc1F`, the remaining activity is 88.1% (inactive). With `CCCCCC(=O)NCCN1CCC2(CC1)C(=O)NCN2c1cccc(F)c1`, the remaining activity is 80.7% (inactive). `O=C(NCCN1CCC2(CC1)C(=O)NCN2c1cccc(Br)c1)c1ccc2ccccc2c1`: the remaining activity is 47.8% (active). In the case of `O=C(c1ccc2ccccc2c1)N1CCCC1CN1CCC(n2c(=O)[nH]c3ccccc32)CC1` (stereo unspecified), the remaining activity was 49.9% (active) and 63.2% (inactive). As for `O=C(NCCN1CCC2(CC1)C(=O)NCN2c1ccc(Br)cc1)c1cc2cc(F)ccc2[nH]1`, the remaining activity is 23.7% (active). Turning to `O=C(NCCCN1CCC2(CC1)C(=O)NCN2c1ccccc1)c1ccc2ccccc2c1`, the remaining activity was 98% (inactive). Consider `O=C(c1cnc2ccccc2c1)N1CCCC1CN1CCC(n2c(=O)[nH]c3ccccc32)CC1` (stereo unspecified), for which the remaining activity was 54.2% (inactive). `O=C(NCCN1CCC2(CC1)C(=O)NCN2c1cccc(F)c1)c1ccc2c(c1)C(=O)OC2=O`: the remaining activity is 66.5% (inactive). Consider `O=C(NCCN1CCC2(CC1)C(=O)NCN2c1ccccc1)C1(c2ccccc2)CCC1`, for which the remaining activity was 87.6% (inactive).

For `CC(C)[C@@H](CN1CCC2(CC1)C(=O)NCN2c1ccccc1)NC(=O)c1ccc(F)cc1`, the remaining activity was 74.9% (inactive).

As to `O=C(CCN1CCC2(CC1)C(=O)NCN2c1ccccc1)Nc1ccc(F)cc1`, the remaining activity is 119% (inactive). Take `O=C(NCCN1CCC2(CC1)C(=O)NCN2c1ccccc1)c1cnc2ccccc2n1`: the remaining activity was 101% (inactive). Consider `CC(C)[C@@H](CN1CCC2(CC1)C(=O)NCN2c1ccccc1)NC(=O)c1ccc2ccccc2c1`, for which the remaining activity was 80.9% (inactive).
